Experimental data from PubChem BioAssay (NCI).
Compounds without any hit were thinned out: in the full panel of roughly 83,000, 20% have a hit.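 Single-concentration screen, 48 h exposure, 96-well plates. Endpoint: percent growth. Below 10 = active.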 Active and inactive are the calls of the source.

Legend:
Test in all cases: NCI-60 one-dose screen, 48 h (100 = growth as untreated, 0 = no growth, -100 = all killed)
HCT-15 colon = details: 10 µM unless noted
HT29 colon = details: 10 µM unless noted
SNB-75 CNS = details: 10 µM unless noted
SNB-19 CNS = details: 10 µM unless noted
U251 CNS = details: 10 µM unless noted
PC-3 prostate = details: 10 µM unless noted
SK-MEL-5 melanoma = details: 10 µM unless noted
UACC-62 melanoma = details: 10 µM unless noted
LOX IMVI melanoma = details: 10 µM
SK-MEL-28 melanoma = details: 10 µM unless noted
SK-MEL-2 melanoma = details: 10 µM unless noted
EKVX NSCLC = details: 10 µM unless noted
SN12C renal = details: 10 µM unless noted
UO-31 renal = details: 10 µM unless noted
TK-10 renal = details: 10 µM unless noted
ACHN renal = details: 10 µM unless noted
CAKI-1 renal = details: 10 µM unless noted
A498 renal = details: 10 µM unless noted
CCRF-CEM leukemia = details: 10 µM unless noted
MOLT-4 leukemia = details: 10 µM unless noted

Measured: growth

COC1(OC)C2(Cl)C(Cl)=C(Cl)C1(Cl)C1COCC12 (stereo not given)
inactive: HCT-15 colon 103% | HT29 colon 99.3% | SNB-75 CNS 86.3% | SNB-19 CNS 100% | U251 CNS 103% | PC-3 prostate 97.6% | SK-MEL-5 melanoma 102% | UACC-62 melanoma 97.4% | LOX IMVI melanoma 107% | SK-MEL-28 melanoma 105% | SK-MEL-2 melanoma 89.7% | EKVX NSCLC 104% | SN12C renal 99.2% | UO-31 renal 91.6% | TK-10 renal 94.7% | ACHN renal 108% | CAKI-1 renal 93.9% | A498 renal 87.6% | CCRF-CEM leukemia 103% | MOLT-4 leukemia 102%

O=CNCCc1ccccc1
inactive: HCT-15 colon 109% | HT29 colon 98.3% | SNB-75 CNS 82.9% | SNB-19 CNS 98.4% | U251 CNS 99.4% | PC-3 prostate 91.4% | SK-MEL-5 melanoma 107% | UACC-62 melanoma 96.8% | LOX IMVI melanoma 109% | SK-MEL-28 melanoma 113% | SK-MEL-2 melanoma 105% | EKVX NSCLC 97.3% | SN12C renal 90% | UO-31 renal 87.8% | TK-10 renal 92.4% | ACHN renal 98.5% | CAKI-1 renal 93.8% | A498 renal 111% | CCRF-CEM leukemia 103% | MOLT-4 leukemia 96.8%

Cc1ccc(N2C(=O)c3cccc4c(N)c(S(=O)(=O)O)cc(c34)C2=O)cc1
inactive: HCT-15 colon 105% | HT29 colon 124% | SNB-75 CNS 111% | SNB-19 CNS 112% | U251 CNS 96.7% | PC-3 prostate 90% | SK-MEL-5 melanoma 102% | UACC-62 melanoma 97.4% | LOX IMVI melanoma 95% | SK-MEL-28 melanoma 124% | SK-MEL-2 melanoma 82.3% | EKVX NSCLC 113% | SN12C renal 105% | UO-31 renal 77.3% | TK-10 renal 124% | ACHN renal 102% | CAKI-1 renal 108% | A498 renal 136% | CCRF-CEM leukemia 100% | MOLT-4 leukemia 115%

Cc1ccc(C)c(CN(C)C)c1O
inactive: HCT-15 colon 121% | HT29 colon 115% | SNB-75 CNS 84.2% | SNB-19 CNS 122% | U251 CNS 99.6% | PC-3 prostate 102% | SK-MEL-5 melanoma 107% | UACC-62 melanoma 117% | LOX IMVI melanoma 98.9% | SK-MEL-28 melanoma 102% | SK-MEL-2 melanoma 143% | EKVX NSCLC 98.1% | SN12C renal 115% | UO-31 renal 90.1% | TK-10 renal 105% | ACHN renal 114% | CAKI-1 renal 114% | A498 renal 94.2% | CCRF-CEM leukemia 135%

O=C(N/N=C\c1ccc(Cl)cc1Cl)c1ccncc1
inactive: HCT-15 colon 102% | HT29 colon 90.1% | SNB-75 CNS 77.4% | SNB-19 CNS 92.8% | U251 CNS 92.7% | PC-3 prostate 94% | SK-MEL-5 melanoma 98.9% | UACC-62 melanoma 106% | LOX IMVI melanoma 85.4% | SK-MEL-28 melanoma 103% | SK-MEL-2 melanoma 94.4% | EKVX NSCLC 101% | SN12C renal 98.7% | UO-31 renal 90.7% | TK-10 renal 91.4% | ACHN renal 105% | CAKI-1 renal 99% | A498 renal 95.8% | CCRF-CEM leukemia 99.6%

CCOP(=O)(NC(c1ccccc1)c1ccccc1)OCC
inactive: HCT-15 colon 117% | HT29 colon 107% | SNB-75 CNS 88.7% | SNB-19 CNS 102% | U251 CNS 105% | PC-3 prostate 82.6% | SK-MEL-5 melanoma 105% | UACC-62 melanoma 114% | LOX IMVI melanoma 93.1% | SK-MEL-28 melanoma 106% | SK-MEL-2 melanoma 109% | EKVX NSCLC 109% | SN12C renal 146% | UO-31 renal 84.4% | TK-10 renal 112% | ACHN renal 103% | CAKI-1 renal 93% | A498 renal 102% | CCRF-CEM leukemia 103% | MOLT-4 leukemia 106%

Cc1nc(C)c(C(=O)O)cc1C(=O)O
inactive: HCT-15 colon 103% | HT29 colon 109% | SNB-75 CNS 91.5% | SNB-19 CNS 109% | U251 CNS 107% | PC-3 prostate 99.7% | SK-MEL-5 melanoma 111% | UACC-62 melanoma 105% | LOX IMVI melanoma 95.8% | SK-MEL-28 melanoma 112% | SK-MEL-2 melanoma 114% | EKVX NSCLC 102% | SN12C renal 125% | UO-31 renal 97.2% | TK-10 renal 112% | ACHN renal 104% | CAKI-1 renal 100% | A498 renal 89.3% | CCRF-CEM leukemia 103% | MOLT-4 leukemia 103%

ClCC(Cl)[C@@H]1CC2C=CC1C2 (stereo not given in full)
inactive: HCT-15 colon 109% | HT29 colon 107% | SNB-75 CNS 93.6% | SNB-19 CNS 104% | U251 CNS 99.5% | PC-3 prostate 102% | SK-MEL-5 melanoma 99.1% | UACC-62 melanoma 98.7% | LOX IMVI melanoma 97.7% | SK-MEL-28 melanoma 106% | SK-MEL-2 melanoma 112% | EKVX NSCLC 98.3% | SN12C renal 102% | UO-31 renal 88.7% | TK-10 renal 114% | ACHN renal 108% | CAKI-1 renal 100% | A498 renal 80.2%

NNC(=O)N/N=C1\C(=O)N(c2nccs2)C(=O)C(=O)C1c1nc2ccccc2s1 (stereo not given)
inactive: HCT-15 colon 116% | HT29 colon 94.1% | SNB-75 CNS 81.8% | SNB-19 CNS 101% | U251 CNS 80% | PC-3 prostate 82.6% | SK-MEL-5 melanoma 96.5% | UACC-62 melanoma 90.5% | LOX IMVI melanoma 96.3% | SK-MEL-28 melanoma 112% | SK-MEL-2 melanoma 98.4% | EKVX NSCLC 84.8% | SN12C renal 96% | UO-31 renal 75.5% | TK-10 renal 114% | ACHN renal 109% | CAKI-1 renal 96.7% | A498 renal 98.3%

N#Cc1ccc2nc[nH]c2c1
inactive: HCT-15 colon 106% | HT29 colon 112% | SNB-75 CNS 95.5% | SNB-19 CNS 111% | U251 CNS 101% | PC-3 prostate 105% | SK-MEL-5 melanoma 102% | UACC-62 melanoma 105% | LOX IMVI melanoma 101% | SK-MEL-28 melanoma 108% | SK-MEL-2 melanoma 102% | EKVX NSCLC 104% | SN12C renal 110% | UO-31 renal 91.4% | TK-10 renal 108% | CAKI-1 renal 95% | A498 renal 98.7% | CCRF-CEM leukemia 115%
active: ACHN renal -68.5%

CC1(C)OC2C(CO)OC(n3ccc(=O)[nH]c3=O)C2O1 (stereo not given)
inactive: HCT-15 colon 102% | HT29 colon 94.3% | SNB-75 CNS 106% | SNB-19 CNS 100% | U251 CNS 87.6% | PC-3 prostate 90.2% | SK-MEL-5 melanoma 97.9% | UACC-62 melanoma 93.9% | LOX IMVI melanoma 101% | SK-MEL-28 melanoma 108% | SK-MEL-2 melanoma 96.6% | EKVX NSCLC 104% | SN12C renal 90.1% | UO-31 renal 88% | TK-10 renal 87.2% | ACHN renal 104% | CAKI-1 renal 101% | A498 renal 75.9% | CCRF-CEM leukemia 101% | MOLT-4 leukemia 92.3%

Nc1cc(N)ncn1
inactive: HCT-15 colon 102% | HT29 colon 104% | SNB-75 CNS 88.9% | SNB-19 CNS 96.1% | U251 CNS 104% | PC-3 prostate 97.7% | SK-MEL-5 melanoma 98.3% | UACC-62 melanoma 99.6% | LOX IMVI melanoma 98.4% | SK-MEL-28 melanoma 98.9% | SK-MEL-2 melanoma 113% | EKVX NSCLC 102% | SN12C renal 97.1% | UO-31 renal 94% | TK-10 renal 102% | ACHN renal 102% | CAKI-1 renal 102% | A498 renal 93.8% | CCRF-CEM leukemia 99.2% | MOLT-4 leukemia 93.5%

S=C(Sc1ccc(Cl)cc1)Sc1ccc(Cl)cc1
inactive: SNB-75 CNS 46% | SNB-19 CNS 83.9% | SK-MEL-5 melanoma 65.9% | SK-MEL-2 melanoma 90.9% | EKVX NSCLC 49.1% | ACHN renal 70% | A498 renal 70.6%
active: HCT-15 colon 3.17% | HT29 colon 4.96% | U251 CNS -43% | PC-3 prostate 9.49% | UACC-62 melanoma -47% | LOX IMVI melanoma -100% | SK-MEL-28 melanoma -64.2% | SN12C renal -47.6% | UO-31 renal -59.8% | TK-10 renal -36.3% | CAKI-1 renal -75.6% | CCRF-CEM leukemia -15.8% | MOLT-4 leukemia -25.4%

COC1OC(CO)C(OC)C(O)C1O (stereo not given)
inactive: HCT-15 colon 100% | HT29 colon 110% | SNB-75 CNS 103% | SNB-19 CNS 105% | U251 CNS 99.6% | PC-3 prostate 103% | SK-MEL-5 melanoma 103% | UACC-62 melanoma 96.2% | LOX IMVI melanoma 95.6% | SK-MEL-28 melanoma 95.9% | SK-MEL-2 melanoma 111% | EKVX NSCLC 103% | SN12C renal 104% | UO-31 renal 92.5% | TK-10 renal 110% | ACHN renal 104% | CAKI-1 renal 105% | A498 renal 92.7% | CCRF-CEM leukemia 102%

CC1CC(C)S(=O)(=O)C1 (stereo not given)
inactive: HCT-15 colon 103% | HT29 colon 99.9% | SNB-75 CNS 94.6% | SNB-19 CNS 108% | U251 CNS 88.5% | PC-3 prostate 104% | SK-MEL-5 melanoma 101% | UACC-62 melanoma 92.9% | LOX IMVI melanoma 103% | SK-MEL-28 melanoma 111% | SK-MEL-2 melanoma 112% | EKVX NSCLC 108% | SN12C renal 108% | UO-31 renal 101% | TK-10 renal 103% | ACHN renal 103% | CAKI-1 renal 106% | A498 renal 122% | CCRF-CEM leukemia 101%

C/C(Cc1ccccc1)=N\O
active: CCRF-CEM leukemia -29.9%
inactive: HCT-15 colon 96.9% | HT29 colon 101% | SNB-75 CNS 115% | SNB-19 CNS 108% | U251 CNS 104% | PC-3 prostate 88.4% | SK-MEL-5 melanoma 99.4% | UACC-62 melanoma 106% | LOX IMVI melanoma 119% | SK-MEL-28 melanoma 111% | SK-MEL-2 melanoma 104% | EKVX NSCLC 116% | SN12C renal 107% | UO-31 renal 102% | TK-10 renal 103% | ACHN renal 106% | CAKI-1 renal 115% | A498 renal 103%

O=S(Cc1ccccc1)/C(=C/NC(=S)Nc1ccccc1)c1ccccc1 (stereo not given)
inactive: HCT-15 colon 106% | HT29 colon 104% | SNB-75 CNS 80.2% | SNB-19 CNS 110% | U251 CNS 100% | PC-3 prostate 95.4% | SK-MEL-5 melanoma 104% | UACC-62 melanoma 103% | LOX IMVI melanoma 90.9% | SK-MEL-28 melanoma 106% | SK-MEL-2 melanoma 104% | EKVX NSCLC 102% | SN12C renal 109% | UO-31 renal 81.7% | TK-10 renal 119% | ACHN renal 97.2% | CAKI-1 renal 94.8% | A498 renal 120% | CCRF-CEM leukemia 102% | MOLT-4 leukemia 103%
